Outcome data for 40 compounds are collected here from PubChem BioAssay (Tox21).

Inconclusive results are not listed. The source made the active and inactive calls. Calls come from the whole dose curve; as a rule, active = well fitted cell-killing curve with a large enough effect in the repeat runs; inconclusive = weak or mixed curves; inactive = flat fitted curve, though single readings scatter.

A short description of this experiment: qHTS RealTime-Glo MT Cell Viability Assay in HepG2 cells - 8 hour (AID 1224873). Note: nearly all actives have a fitted effect of over 55% in size. Conditions: RealTime-Glo luminescence; series mostly up to 76.8 µM. An excerpt: National Center for Advancing Translational Sciences [NCATS]
NIH Chemical Genomics Center [NCGC]
U.S. Environmental Protection Agency [EPA]
National Institutes of Environmental Health Sciences [NIEHS]
National Toxicology Program [NTP]
U.S. Food and Drug Administration [FDA]
Measure of cell viability is critical in the cell-base assay. Analysis of cell viability is necessary for the characterization of cell responses to cytotoxic drugs and environmental stress. A RealTime-Glo MT Cell Viability Assay to monitor cell viability in real time of continues cell culture during 40 hours of compound treatment was used to screen Tox21 10K library compounds in HepG2 cells. The RealTime-Glo MT Cell Viability Assay is a nonlytic, homogeneous, bioluminescent method to measure cell viability in real time using a simple, plate-based method. The assay involves adding NanoLuc luciferase and a cell-permeant prosubstrate to cells in culture. Viable cells reduce the proprietary prosubstrate to generate a substrate for NanoLuc luciferase. This substrate diffuses from cells into the surrounding culture medium, where it is rapidly used by the NanoLuc Enzyme to produce a luminescent signal. The signal correlates with the number of viable cells, making the assay well suited for cytotoxicity studies.
Tox21 Assay Protocol Summary:
The mixture of HepG2 cell suspension and reagents were dispensed at 600cells/6 ul/well in 1536-well tissue culture treated black solid bottom plates using a Multidrop dispenser. After the assay plates were incubated at a 37 C/5% CO2 incubator for 5 hours, 23 nL of compounds dissolved in DMSO, positive and negative controls was transferred to the assay plate by a pintool work station. The plates were incubated at 37 C for 40 hours. The luminescence intensity were measured at 0h, 8h, 16h, 24h, 32h and 40h time points using ViewLux plate reader during compound treatment.
`Cc1cccc(C)c1O`: the compound was called inactive.

In the case of `CC(=O)/C=C/C1=C(C)CCCC1(C)C`, the outcome was inactive.

Turning to `CC(=O)CCC(C)C`, the result was inactive.

For `C[C@]12CC[C@@H]3c4ccc(O)cc4CC[C@H]3[C@@H]1CCC2=O`, the result was inactive.

As to `CCCCCCCCOc1ccc(C(=O)c2ccccc2)c(O)c1`, the compound was called inactive.

Regarding `CC1=NN(c2ccccc2)C(=O)C1`, the call was inactive.

Consider `Cc1c(N(C)CS(=O)(=O)O)c(=O)n(-c2ccccc2)n1C`, for which the compound was called inactive.

Consider `CCN(CC)CCOC(=O)c1ccc(N)cc1`, for which the result was inactive.

On to `Nc1ccc(N=Nc2ccccc2)c(N)n1`, for which the result was inactive.

Take `CC1(C)O[C@@H]2[C@@H](CO[C@@]3(COS(N)(=O)=O)OC(C)(C)O[C@@H]23)O1`: the compound was classed as inactive.

For `CC(C)Cc1ccc(C(C)C(=O)O)cc1` (stereo not given), the call was inactive.

Take `CC(=O)c1ccc(S(=O)(=O)NC(=O)NC2CCCCC2)cc1`: the call was inactive.

On to `O=C(O)CCCCC1CCSS1` (stereo not given), for which the compound was classed as inactive.

As for `OCCCc1ccccc1`, the call was inactive.

On to `c1ccc2[nH]c(-c3cscn3)nc2c1`, for which the call was inactive.

As for `NC(=O)NO`, the compound was classed as inactive.

Take `CN/C(=C\[N+](=O)[O-])NCCSCc1ccc(CN(C)C)o1`: the call was inactive.

On to `NC(=O)N1c2ccccc2C=Cc2ccccc21`, for which the compound was called inactive.

`C1CNCCN1`: the call was inactive.

As to `CCOC(=O)C(C)(C)Oc1ccc(Cl)cc1`, the result was inactive.

Consider `CCCCCCCC(=O)OCC(O)CO` (stereo not given), for which the compound was called inactive.

With `CC(=O)Oc1ccccc1C(=O)O`, the compound was classed as inactive.

For `COc1ccccc1NC(=O)CC(C)=O`, the outcome was inactive.

Turning to `COc1ccc(C(=O)c2ccccc2)c(O)c1`, the outcome was inactive.

On to `Cn1cnc2c1c(=O)[nH]c(=O)n2C`, for which the outcome was inactive.

For the compound `COc1cc(O)c(C(=O)c2ccccc2)cc1S(=O)(=O)O`, the result was inactive.

In the case of `O=C1CCCCCN1`, the call was inactive.

`CCCCC/C(C=O)=C\c1ccccc1`: the outcome was inactive.

For `COCC(C)N` (stereo not given), the call was inactive.

For `C#C[C@]1(O)CC[C@H]2[C@@H]3CCC4=CC(=O)CC[C@@H]4[C@H]3CC[C@@]21CC`, the compound was classed as inactive.

Regarding `CC(C)(C)CC(C)(C)c1ccc(O)c(-n2nc3ccccc3n2)c1`, the outcome was inactive.

As to `C[C@]12C[C@H](O)[C@H]3[C@@H](CCC4=CC(=O)CC[C@@]43C)[C@@H]1CC[C@@H]2C(=O)CO`, the outcome was inactive.

Regarding `CCCCCCCCCCCCCC(=O)OC(C)C`, the call was inactive.

Regarding `COc1ccc(O)cc1`, the call was inactive.

With `CC(C)CC(C)CC(O)CC(C)C` (stereo not given), the result was inactive.

With `NC(=O)OCC(COC(N)=O)c1ccccc1`, the compound was classed as inactive.

Take `CC1=C(/C=C/C(C)=C/C=C/C(C)=C/C(=O)O)C(C)(C)CCC1`: the result was inactive.

Turning to `CCn1cc(C(=O)O)c(=O)c2ccc(C)nc21`, the call was inactive.

As to `Cc1cccc2ccccc12`, the result was inactive.

Regarding `Cc1ccc(O)c(-n2nc3ccccc3n2)c1`, the call was inactive.
